Bioassay records from PubChem.
Shown are actives, neighbours in structure and some others; about 6.6% of the full set was active somewhere.
Gli-Sufu antag: Gli-Sufu pathway antagonists, primary screen, luciferase luminescence, Sufu-KO-LIGHT cells, uHTS; Sufu-KO-LIGHT fibroblasts, Gli luciferase reporter luminescence; inhibition, % at 5 µM; hit rate 0.74% among 340,000;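 active = inhibition above about 55%, limit read from the data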
Beta cell apopt: inhibitors of cytokine-induced beta cell apoptosis, primary screen, luminescence; hit rate 0.8% among 300,000; protection from apoptosis, % (test concentration not listed); INS-1E cytokine-induced death, ATP luminescence, 48 h; percent of positive-control rescue, neutral wells zero; AID 435005, 2010;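 active = Every replicate reaches about 75%, or at least half do and their mean reaches it too, limit read from the data; inconclusive = At least half of replicates reach the limit but their mean does not; inactive = Under half of replicates reach the limit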;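 also: higher means more ATP so stronger rescue from cytokine killing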
MPTP inh: mitochondrial permeability transition pore inhibitors, primary screen, biochemical, isolated mouse mitochondria, absorbance. Ca2+ swelling absorbance, 30 min. hit rate 1.4% among 360,000. inhibition, % at 10 µM;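 active = inhibition of 50% or more, scaled per plate between neutral and stimulator controls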
NR3A LBD binder: binders of NR3A ligand-binding domain, primary screen, biophysical, differential scanning fluorimetry, uHTS | Tm shift relative to glycine control, % at 25 µM | hit rate 2.5% among 340,000 | NR3A LBD differential scanning fluorimetry, Tm shift; 0% = protein alone, 100% = glycine-bound protein;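 active = melting temperature shift of at least 10% of the positive control shift, at one fixed dose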
CSC inhib: cancer stem cell viability inhibitors, primary screen, luminescence; cancer stem cell-like cells viability; inhibition, % at 7.5 µM; hit rate 1.1% among 300,000; in the data active = inhibition above about 75%; inconclusive = no clear call, values can overlap the other calls; tested in HMLE shEcad cells
Mdm2 MdmX PPI: inhibitors of human Mdm2-MdmX association, primary screen, cell-based, luminescence, split luciferase, SaOS-2, uHTS | AID 485346, 2010 | inhibition, % at 8 µM | Protein Mdm4 (Homo sapiens) + E3 ubiquitin-protein ligase Mdm2 (Homo sapiens), … | SaOS-2 split-luciferase Mdm2/MdmX complementation | hit rate 3% among 330,000;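 active = inhibition of at least 50% at 8 µM in the primary screen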
Mdm2 MdmX conf: Mdm2-MdmX complex disruptors, retested hits, confirmation, luminescence, single concentration; shares compounds with Mdm2 MdmX PPI; Mdm2-MdmX binding, luminescent assay; inhibition, % at 8 µM; hit rate 55% among 10,000; AID 489028, 2010; in the data active = inhibition above about 40%
FLuc counter: full-length luciferase signal inhibition, confirmation, counter-screen for Mdm2/MdmX interaction inhibitor project, cell-based, single concentration, SaOS-2. shares compounds with Mdm2 MdmX PPI. hit rate 77% among 6,200. SaOS-2 full-length luciferase counterscreen, luminescence. AID 504607, 2011. inhibition, % at 8 µM;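 active = mean inhibition at 8 µM reaching about 37%, which flags the compound as non-specific, limit read from the data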;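 also: p53-null SaOS-2 cells with luciferase driven by a doxycycline-inducible promoter; compound on cells about two nights before reading with doxycycline added after day one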
Large screens that a line does not name were inactive (follow-up assays come after a bar, where shown).

Cc1ccc(NC(=O)CSc2nc3ccccc3c(=O)n2CCCN2CCCCC2)cc1Cl	Mdm2 MdmX PPI 99.8 | Mdm2 MdmX conf 77.8 | FLuc counter 54.7
CCOC(=O)c1c(C)[nH]c(C(=O)CSc2nnc(-c3cccs3)n2Cc2ccccc2)c1C	Mdm2 MdmX PPI 65 | Mdm2 MdmX conf 42 | FLuc counter 40
COc1cc(OC)cc(C(=O)NNC(=O)c2nn(C)c(=O)c3ccccc23)c1	none
Cc1cccc(C)c1NC(=S)N=Nc1c(O)n(C)c2ccc(S(=O)(=O)N3CCOCC3)cc12	Mdm2 MdmX PPI 64 | Mdm2 MdmX conf inactive
O=C(CSc1ncnc2ccccc12)Nc1ccc2c(c1)OCO2	none
COC(=O)[C@@H]1C[C@]2(OC(=O)c3ccccc3)C=CC(=O)C[C@@H]2N1C(=O)OCc1ccccc1	CSC inhib 75.6, Mdm2 MdmX PPI 94.1 | Mdm2 MdmX conf 62.0 | FLuc counter inactive
Cc1cc(C)nc(N/N=C/c2c[nH]c3ccccc23)n1	none
CCc1cccc(N=c2c([N+](=O)[O-])nn(-c3ccc4c(c3)OCCO4)n2O)c1	Mdm2 MdmX PPI 73 | Mdm2 MdmX conf 77 | FLuc counter 62
CC(=O)N1[C@H](C)C=C[C@]1(Cc1ccccc1)C(=O)NCCN1CCOCC1	none
COC(=O)[C@@]1(Cc2ccc(F)cc2)[C@H]2c3cc(C(=O)N(C)C)n(CCc4ccc(OC)c(Br)c4)c3C[C@H]2CN1C(=O)c1ccccc1	Mdm2 MdmX PPI 67 | Mdm2 MdmX conf inactive
CCc1ccccc1NC(=O)CSc1ccsc1[N+](=O)[O-]	none
N=c1c2c(-c3ccccc3)c(-c3ccccc3)n(Cc3ccccc3)c2ncn1CCO	Mdm2 MdmX PPI 73 | Mdm2 MdmX conf 65 | FLuc counter 40
COc1ccc(CCNC(=O)C(NS(=O)(=O)c2cccc3nsnc23)C(C)C)cc1OC (stereo not given)	none (no result: Beta cell apopt, CSC inhib)
O=C1[C@@H]2Cc3c([nH]c4ccccc34)C(c3cccc(Br)c3)N2C(=O)CN1C1CCN(Cc2ccccc2)CC1 (stereo not given in full)	CSC inhib 82.4, Mdm2 MdmX PPI 88.4 | Mdm2 MdmX conf inactive | FLuc counter 73.3
O=C1CN(C(=O)c2ccccc2F)c2ccccc2N1	none
C/C(=N/NC(=O)c1nnn(-c2nonc2N)c1COc1ccccc1)c1ccccc1Cl	none
COc1cc(OC)c2c(-c3cccc(-c4ccc(O)cc4)c3)cc(=O)oc2c1	Mdm2 MdmX PPI 73 (no result: Beta cell apopt, CSC inhib) | Mdm2 MdmX conf 56 | FLuc counter 43
COC1=C(N)C(=O)c2nc(-c3nc(C(=O)O)c(C)c(-c4ccc(OC)c(OC)c4O)c3N)ccc2C1=O	Gli-Sufu antag 88.8, Mdm2 MdmX PPI 100.3 (no result: Beta cell apopt, MPTP inh, CSC inhib) | Mdm2 MdmX conf 100.0 | FLuc counter inactive
Cc1ccc(C(=O)c2oc3ccc(Cl)cc3c2NC(=O)CN2CCN(C)CC2)cc1	Mdm2 MdmX PPI 82 | Mdm2 MdmX conf inactive | FLuc counter 68
C#CCOCCOCCOCCNc1nc(N2CCN(C(=O)CCCCCCCCCCNC(=O)[C@H](CCCCN)n3cc(C)nn3)CC2)nc(N2CCN(C(=O)CCCCCCCCCCNC(=O)[C@@H]([C@H](C)O)n3cc(C)nn3)CC2)n1	NR3A LBD binder 26, Mdm2 MdmX PPI 78 | Mdm2 MdmX conf inactive
O=C(CSCc1nc2ccccc2[nH]1)Nc1ccc2ccccc2c1	none
Cc1ccc(C(=O)OCC(=O)NCc2ccccc2)cc1S(=O)(=O)N1CCCCC1	none
CC(=O)c1cccc(NC(=O)NCc2ccc3c(c2)OCO3)c1	none
COCC(=O)N/N=C\c1cccc(OC)c1OC/C=C/c1ccccc1	Mdm2 MdmX PPI 55 | Mdm2 MdmX conf inactive
COC(=O)c1cccc(Nc2c3c(nc4ccccc24)CCC3)c1	Mdm2 MdmX PPI 64 (no result: Beta cell apopt, CSC inhib) | Mdm2 MdmX conf 68 | FLuc counter 63
Cc1ccc(-c2nc3ncccc3o2)cc1NC(=O)c1sc2ccccc2c1Cl	Mdm2 MdmX PPI 82.9 | Mdm2 MdmX conf inactive
Cn1c(=O)cc(OCC(=O)NC2CCCCC2)c2ccccc21	none
CN(C)N1C(N)=C(C#N)C(c2cccc([N+](=O)[O-])c2)C2=C1CC(C)(C)CC2=O (stereo not given)	none (no result: Beta cell apopt, CSC inhib)
COc1ccc(Cl)cc1-c1nc(-c2ccc(Br)o2)no1	Mdm2 MdmX PPI 51 | Mdm2 MdmX conf inactive
Cc1ccc(S(=O)(=O)N2CCC(C(=O)NNC(=O)c3ccncc3)CC2)cc1	none
Cc1ccc(S(=O)(=O)N2C[C@H]3C(=O)C[C@@H](c4ccc(Cl)cc4)N(S(=O)(=O)c4ccc(C)cc4)[C@H]3C[C@H]2c2ccccc2)cc1	none (no result: Gli-Sufu antag, Beta cell apopt, NR3A LBD binder, CSC inhib, Mdm2 MdmX PPI)
COCCN(CCOC)Cc1cc(=O)oc2ccccc12	none (no result: Gli-Sufu antag, Beta cell apopt, NR3A LBD binder, CSC inhib, Mdm2 MdmX PPI)
CC1CCN(Cc2c(C(=O)N/N=C/c3ccc(C(C)(C)C)cc3)nnn2-c2nonc2N)CC1	Mdm2 MdmX PPI 50 | Mdm2 MdmX conf inactive
Cc1cccc(C)c1NC(=O)NC1(C(=O)NCc2ccncc2)CCCCC1	none
CCN1C(=O)/C(=C/c2nc3ccccc3c(=O)n2-c2ccc(C)cc2)c2ccccc21	Mdm2 MdmX PPI 83 | Mdm2 MdmX conf 62 | FLuc counter 86
COc1ccc(Nc2nc(C)cc(-c3cc(-c4ccccc4)on3)n2)cc1	Mdm2 MdmX PPI 67.7 | Mdm2 MdmX conf 50.0 | FLuc counter 82.6
N=c1n(CCN2CCCCC2)c2ccccc2n1CC(O)c1ccc(Cl)c(Cl)c1 (stereo not given)	Mdm2 MdmX PPI 99.2 | Mdm2 MdmX conf 96.2 | FLuc counter 55.9
C=C(C)C(=O)OC1(C(F)(F)F)Oc2cc(C)ccc2NC1=O (stereo not given)	Mdm2 MdmX PPI 100 | Mdm2 MdmX conf 61 | FLuc counter inactive
O=C(Cc1ccc(Br)cc1)N/N=C/c1cccnc1	none
CC(C)c1ccc(/C=C(\c2nc3ccccc3[nH]2)S(=O)(=O)c2ccccc2)cc1	Beta cell apopt 102, Mdm2 MdmX PPI 100 | Mdm2 MdmX conf 100 | FLuc counter 53
CC(=O)Nc1ccc(NC(=O)CCNC(=O)c2ccccc2Cl)cc1	none
O=c1[nH]cnc2c1sc1nc(C(F)F)cc(-c3ccccc3)c12	Mdm2 MdmX PPI 53 | Mdm2 MdmX conf inactive
Cc1ccc(NCCC(=O)c2cccs2)cc1C	none
